Source: PubChem (Corson Lab, School of Medicine, Indiana University)
This is one part of a sample in which hits are shown more often than they occur.
FECH inh = inhibitors of human ferrochelatase, primary screen, biochemical, purified FECH, Ni-mesoporphyrin absorbance. Ferrochelatase, mitochondrial (Homo sapiens), P22830. Ni-mesoporphyrin absorbance 550 nm. calls only at 10 µM (by protocol). actives 3.3% (n = 20,000);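 active = enzyme reaction rate more than 3 SD below the solvent-only control wells on the same plate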;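 also: lower slope than DMSO wells means FECH inhibition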
Target sequence (P22830 whole entry, looked up): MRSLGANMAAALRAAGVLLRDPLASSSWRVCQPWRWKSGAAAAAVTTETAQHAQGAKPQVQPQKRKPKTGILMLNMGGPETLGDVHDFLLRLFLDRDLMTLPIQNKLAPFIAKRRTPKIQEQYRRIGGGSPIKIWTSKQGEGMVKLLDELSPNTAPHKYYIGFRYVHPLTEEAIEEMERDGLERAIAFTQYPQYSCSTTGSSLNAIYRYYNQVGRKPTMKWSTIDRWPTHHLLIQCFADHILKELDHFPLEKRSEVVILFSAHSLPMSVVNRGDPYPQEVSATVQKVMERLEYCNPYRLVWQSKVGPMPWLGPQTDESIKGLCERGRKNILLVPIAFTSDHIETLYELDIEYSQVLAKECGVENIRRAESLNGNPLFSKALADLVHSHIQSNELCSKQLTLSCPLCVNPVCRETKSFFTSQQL
* hit, by the source's call; i = inactive; + = active, no number.

SMILES | FECH inh
CCOc1ccc(NC(=O)Cc2csc(NC(=O)Nc3cccc(Cl)c3)n2)cc1 | i
Cc1cc(=O)oc2cc(-n3cnnc3)ccc12 | i
O=C(NCc1ccccc1Cl)C1CCCN1C(=O)C1CCCCC1 (stereo not given) | i
CCN1C(SCC(=O)Nc2cc(C)cc(C)c2)=NS(=O)(=O)c2ccccc21 | +
Cc1cc(C)n2nc(CN(C(=O)CC(C)C)c3ccccc3)nc2n1 | i
CCS(=O)(=O)Cc1nc2c([nH]1)CC(c1ccc(F)cc1)CNC2=O (stereo not given) | i
OCCn1ccnc1-c1cccc(OCc2ccccc2)c1 | i
c1cncc(NCCNC2CCSC2)c1 (stereo not given) | i
Cc1ccc(S(=O)(=O)Nc2nc3n(n2)C(c2c(F)cccc2Cl)C=C(c2ccccc2)N3)cc1 (stereo not given) | +
COc1ccc(CCNS(=O)(=O)c2ccc(C(=O)N3CCCC3)s2)cc1OC | i
CCNc1nc(-c2nnc(-c3cccc(C)c3)o2)nc2ccccc12 | i
c1ccc(CN(Cc2cnc[nH]2)CC2CCCO2)nc1 (stereo not given) | i
COc1ccc(OC)c(Nc2nc(NCc3ccccc3)nc3c2cnn3-c2ccccc2)c1 | i
c1ccc(Cc2nc(C3CC3)nn2-c2ccc3c(c2)OCCO3)nc1 | i
Cc1sc2ncnc(N(C)Cc3nc(-c4ccccn4)no3)c2c1C | i
C=CCNc1ccccc1C(=O)N1CC[C@@H](c2ccc3c(c2)OCO3)[C@H](O)C1 | i
Cc1ccc(C(C)NC(=O)CN2CCS(=O)(=O)CC2)cc1 (stereo not given) | i
COc1ccc(OC)c(CNC(=O)CN2C(=O)c3cccnc3Sc3ccccc32)c1 | +
Cc1ccc2[nH]c(=O)cc(C(=O)N(C)Cc3csc(C(C)C)n3)c2c1 | i
Cc1ccc2[nH]c3c(=O)n(CCC(=O)NCCc4ccc(S(N)(=O)=O)cc4)cnc3c2c1 | i
CCC(CC)NC(C)c1nncn1C (stereo not given) | i
Cc1ncc(-c2c(-c3ccccc3)ncn2CCc2cccs2)[nH]1 | +
CCCCN(Cc1ccco1)C(=O)c1c(C)nn(CC)c1C | i
O=C(CCc1ccccc1)Nc1nc2n(n1)C(c1ccccc1Cl)C=C(c1ccccc1)N2 (stereo not given) | i
O=C(CCCn1cnnn1)NC1CC(=O)N(Cc2cccc3ccccc23)C1 (stereo not given) | i
SMILES | FECH inh
COc1ccc(C)cc1Nc1nc(SC)nc(-c2ccc(C)cc2)c1C#N | i
CCOc1ccc(S(=O)(=O)NCCn2c(C(F)(F)F)nc3cccnc32)cc1 | +
O=C1CN(C(=O)CN2c3ccc(Br)cc3-c3ccccc3S2(=O)=O)c2ccccc2N1 | i
COc1ccc(C(=O)N(Cc2nc3nc(C)cc(C)n3n2)c2cccc(C)c2)cc1OC | i
Cc1n[nH]c(C)c1Cc1n[nH]c(=O)n1CCc1ccccc1F | i
CCN1CCCC(CN(C)Cc2ccc(-n3ccnc3)cc2)C1 (stereo not given) | i
CC(C)NC(=O)c1nc[nH]c1C(=O)NC1CCCC1 | i
CCCCCN(C)C(=O)c1[nH]cnc1C(=O)NCc1ccccc1 | i
Cc1ccc(NCc2cc(=O)n3[nH]c(-c4ccc(C(C)(C)C)cc4)nc3n2)cc1Cl | i
Fc1cnc(NCc2cn3c(n2)SCC3)nc1N1CCOCC1 | i
COC(=O)c1[nH]ncc1CN1CCCCC1CCc1ccc(O)cc1 (stereo not given) | i
CC(C)Cc1cc(CNc2ncnc3sc4c(c23)CCNC4)no1 | i
CCc1c(C)nc2ncnn2c1Sc1ccccc1NC(=O)C1CC1 | +
CC(C)c1cc(C2CCN(C(=O)CCN3C[C@@H]4CC[C@H]3C4)CC2)[nH]n1 | i
C=CCNc1ccccc1C(=O)N(C)C1CCCCC1 | i
CCOC(=O)c1c(NC(=O)c2c(F)cccc2F)sc2c1CCN(CC)C2 | i
COc1cc(NC(=O)CN2CCCN(Cc3ccc(C)cc3)S2(=O)=O)cc(OC)c1 | i
O=C(NCc1ccccc1)c1nc[nH]c1C(=O)N1CCC(Cc2ccccc2)CC1 | i
CCc1ccccc1-c1c(-c2ccccc2)ncn1CCC(=O)OC | i
CSc1nc(-c2ccc(C)cc2)c(C#N)c(N2CCC(Cc3ccccc3)CC2)n1 | i
CCc1nc(OCC(=O)NCc2ccc(OC)cc2)c2c(C)c(C)oc2n1 | i
O=S(=O)(NCCc1csc(-c2ccncc2)n1)NCc1ccccc1 | +
Cc1cccc(C(C(=O)NCc2cnc(C)cn2)N(C)C)c1 (stereo not given) | i
O=C(NC1CCCCC1)c1nc[nH]c1C(=O)NC1CCCC1 | i
c1ccc(Cn2nnnc2CN2CCc3onc(-c4ccccc4)c3C2)cc1 | i
SMILES | FECH inh
CC(C)C(=O)Nc1nc2n(n1)C(c1ccc(Cl)cc1)C=C(c1ccc(Cl)cc1)N2 (stereo not given) | i
O=C(NCCc1ccccc1)c1cccn1-c1nnc(N2CCCCC2)s1 | +
NS(=O)(=O)c1ccc(CCNC(=O)c2sc3ncccc3c2-n2cccc2)cc1 | i
O=c1cc(CNCc2ccccc2)nc2nc(NCc3ccccc3)[nH]n12 | +
COc1cc2c(cc1CNC(=O)c1cnn3c1CCCC3)OCCO2 | i
CCN1C(SCC(=O)Nc2ccccc2F)=NS(=O)(=O)c2ccccc21 | +
CCNc1nc(C)c(C(=O)N2CCC(O)(c3ccc(C)cn3)CC2)s1 | i
Cn1cnc(-c2ccccc2)c1-c1cccc2cnccc12 | i
O=C(O)c1ccnc(-c2ccnc(N3CCN(Cc4ccccc4)CC3)n2)c1 | i
Cc1oc(-c2ccccc2Cl)cc1C(=O)NCCc1cnc[nH]1 | +
CCCCN(CC)c1ncc(NS(=O)(=O)c2ccc(F)c(F)c2)cc1C(=O)O | i
O=C(NCCN1CCCC1)c1nc(N2CCCC2)c2oc3ccccc3c2n1 | i
Cc1cccc(N(Cc2nc3nc(C)cc(C)n3n2)C(=O)Cc2ccccc2)c1 | i
Cc1ccc2ccccc2c1CN1CCOCC(CN(C)C)C1 (stereo not given) | i
O=C(NCCCN1CCN(c2ccc(F)cc2)CC1)C1CCCN1c1nnc(N2CCCC2=O)s1 (stereo not given) | +
COC(C)c1cccc(-c2ncccc2Cl)c1 (stereo not given) | i
Cc1ccc(C(=O)N(Cc2nc3nc(C)cc(C)n3n2)c2cccc(C)c2)cc1 | +
CCCc1cc(N2CCN(c3cccc(C)c3)CC2)n2nc(-c3cccnc3)nc2n1 | i
Cc1nc(C(=O)N2CC[C@@H](c3ccc4ccccc4c3)[C@H](O)C2)c(C)o1 | i
COc1ccc(Oc2ccc(C(=O)NCCc3cnc[nH]3)cc2)cc1 | +
CNc1nc(CN2CCCC3(C2)CN(C)C(=O)O3)cs1 (stereo not given) | i
CCC(=O)Nc1nc2n(n1)C(c1ccc(Cl)cc1)C=C(c1ccc(Cl)cc1)N2 (stereo not given) | i
CNC(=O)[C@@H]1C[C@H](N)CN1C(=O)C1(Nc2ccc(OC)cc2)CCCCC1 | i
COCCNC(=O)C1CCCN(C2CCN(Cc3nc(C)c(C)s3)CC2)C1 (stereo not given) | i
CCc1cc(CN(C)C(=O)c2cn3c4c(cccc4c2=O)CC3)on1 | +
